# Reference: PubChem BioAssay (NCATS)
# Active and inactive are the calls of the source. A call without a number means that no potency is given here. The call rests on the fitted dose curve; in most records, active means well fitted activation curve with a large enough effect; inconclusive means small, poorly fitted or top-dose-only effect; inactive means flat fitted curve, though single readings scatter. Numbered stars: 1 amine (or outer) side, 2 acyl side, 3 side chain; on linkers, the order of the positions; unused ones are H or OH. Bridge positions count the residues as written; N and C are the ends. Square brackets hold non-standard residues; d marks the D form. Peptide text beside a SMILES is read from it. I, II: the chains in the order shown. Actinocin(9to1) = Cc1c2oc3c(C)ccc(C(=O)[*:1])c3nc-2c(C(=O)[*:2])c(N)c1=O; NMeV = CN[C@H](C(=O)O)C(C)C; Sar = CNCC(=O)O
# Assay: Cellular Toxicity (caspase-3) N2a (AID 665);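 further: compound exposure lasted 16 h at 37 °C before readout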
# Settings: N2a cells, luminescence; Potency: caspase-3 activation; series mostly up to 92.2 µM
# Method in brief: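 Concentration-response qHTS: compound-induced caspase-3/7 luminescence in N2a cells (16 h, 37 °C), relative to DMSO and 10 uM staurosporine controls; AC50 obtained using the standard Hill equation.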
# Potency means the concentration at half of the fitted maximal effect.
row,Structure (SMILES),Potency
1,"Cc1c2oc3c(C)ccc(C(=O)N[C@@H]4C(=O)N[C@H](C(C)C)C(=O)N5CCC[C@H]5C(=O)N(C)CC(=O)N(C)[C@@H](C(C)C)C(=O)O[C@@H]4C)c3nc-2c(C(=O)N[C@@H]2C(=O)N[C@H](C(C)C)C(=O)N3CCC[C@H]3C(=O)N(C)CC(=O)N(C)[C@@H](C(C)C)C(=O)O[C@@H]2C)c(N)c1=O (I: T[dV]P[Sar][NMeV] / II: T[dV]P[Sar][NMeV]; ester I:1-I:C, II:1-II:C; linker I:N-II:N via Actinocin(9to1))",7.94 nM (active)
2,COC1=CC(=O)C[C@@H](C)[C@]12Oc1c(Cl)c(OC)cc(OC)c1C2=O,inactive
3,O=c1ccc2ccccc2o1,inactive
4,CCCCCCc1ccc(O)cc1O,inactive
5,O=C(O)CCCCC(=O)O,inactive
6,CC(=O)Oc1ccc(C(c2ccc(OC(C)=O)cc2)c2ccccn2)cc1,inactive
